Results as given in ChEMBL document CHEMBL3988442, “University of Dundee, Small-Polar-MMV Screening Library” (2021).
For part of these data: Results with a measured potency or affinity are listed apart.

Tests used:
Design in all cases: scale not given: direction of the effect not stated beside the values
[1] = target: Protein translocase subunit SecA (Escherichia coli (strain K12)) (UniProt P10408); assay: Assay to Identify E. coli SecA ATPase Inhibitors; format: functional; settings: 30 µM
[2] = target: T1, Ubiquitin-activating enzyme e1, putative (Leishmania donovani (strain BPK282A1)) (UniProt E9BSI1); assay: Leishmania donovani Ubiquitin Activating Enzyme (LdE1); format: functional; settings: 30 µM
T1 sequence (whole entry): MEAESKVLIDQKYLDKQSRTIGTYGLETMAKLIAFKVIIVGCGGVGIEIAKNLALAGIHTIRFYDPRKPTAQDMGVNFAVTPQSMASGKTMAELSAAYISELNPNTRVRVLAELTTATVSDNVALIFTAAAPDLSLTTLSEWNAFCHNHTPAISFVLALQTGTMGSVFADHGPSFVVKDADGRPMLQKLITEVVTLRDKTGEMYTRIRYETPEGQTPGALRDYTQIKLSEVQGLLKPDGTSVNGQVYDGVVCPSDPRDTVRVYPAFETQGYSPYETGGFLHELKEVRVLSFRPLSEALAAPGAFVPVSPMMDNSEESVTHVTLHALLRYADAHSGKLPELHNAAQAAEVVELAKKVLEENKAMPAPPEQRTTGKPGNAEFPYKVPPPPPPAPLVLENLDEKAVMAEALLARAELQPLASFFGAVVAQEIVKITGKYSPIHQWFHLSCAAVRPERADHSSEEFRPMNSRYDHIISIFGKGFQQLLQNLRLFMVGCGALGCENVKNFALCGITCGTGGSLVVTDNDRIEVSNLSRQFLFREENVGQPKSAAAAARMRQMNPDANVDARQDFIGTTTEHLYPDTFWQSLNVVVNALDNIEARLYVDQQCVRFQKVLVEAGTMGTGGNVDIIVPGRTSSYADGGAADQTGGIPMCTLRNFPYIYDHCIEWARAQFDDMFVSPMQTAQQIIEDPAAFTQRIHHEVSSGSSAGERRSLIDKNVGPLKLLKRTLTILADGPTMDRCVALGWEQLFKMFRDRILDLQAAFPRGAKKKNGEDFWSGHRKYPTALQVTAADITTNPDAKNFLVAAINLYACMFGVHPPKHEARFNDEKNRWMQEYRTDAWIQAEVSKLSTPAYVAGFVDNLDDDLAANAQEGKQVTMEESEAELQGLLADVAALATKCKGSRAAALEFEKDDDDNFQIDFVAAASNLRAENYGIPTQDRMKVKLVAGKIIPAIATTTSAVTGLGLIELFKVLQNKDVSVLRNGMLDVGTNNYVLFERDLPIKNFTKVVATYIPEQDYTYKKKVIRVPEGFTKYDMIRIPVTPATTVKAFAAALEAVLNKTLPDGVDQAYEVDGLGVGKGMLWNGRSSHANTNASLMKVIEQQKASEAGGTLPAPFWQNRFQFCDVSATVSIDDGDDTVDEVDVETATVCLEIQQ

[3] = target: AMP-activated protein kinase, AMPK (Homo sapiens) (UniProt P54646+O43741+P54619+Q9UGJ0+Q9Y478+Q13131+Q9UGI9); assay: AMP-dependent Kinase enzyme assay. An in vitro enzyme assay that detects ADP turnover that is directly proportional to AMPK activity. This uses naive AMPK that is activated during the assay with MK-8722; format: functional; settings: 30 µM
[4] = target: Sialic acid-binding Ig-like lectin 9 (Homo sapiens) (UniProt Q9Y336); assay: Hs-Siglec9 ALPHAscreen SOP 20170721; settings: 10 µM
[5] = tested on: Trypanosoma cruzi; assay: Trypanosoma cruzi phosphomannomutase and mannose-1-phosphate guanylyltransferase assay; format: functional; settings: 10 µM
[6] = target: T2, Arginase-2, mitochondrial (Homo sapiens) (UniProt P78540); assay: in vitro enzyme assay to detect the production of urea directly proportional to the activity of Arginase II; format: functional; settings: 33.3 µM; further: in the data most compounds retested in dose-response had high values
T2 sequence (whole entry): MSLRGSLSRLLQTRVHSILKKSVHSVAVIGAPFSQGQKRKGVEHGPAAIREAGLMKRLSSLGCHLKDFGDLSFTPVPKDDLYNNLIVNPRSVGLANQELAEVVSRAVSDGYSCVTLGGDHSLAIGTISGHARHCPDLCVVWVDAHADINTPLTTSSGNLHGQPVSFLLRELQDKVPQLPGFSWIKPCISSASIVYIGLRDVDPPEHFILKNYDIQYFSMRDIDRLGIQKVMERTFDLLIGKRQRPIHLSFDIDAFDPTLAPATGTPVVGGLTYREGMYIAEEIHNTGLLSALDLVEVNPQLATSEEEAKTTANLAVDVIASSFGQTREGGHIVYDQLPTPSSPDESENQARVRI

[7] = target: T3, Proteasome subunit beta (Trypanosoma cruzi) (UniProt O96673); assay: Trypanosoma cruzi proteasome chymotrypsin-like activity (TcProtChymo) assay.; further: in the data most compounds retested in dose-response had high values; format: functional; settings: 9.37 µM
T3 sequence (whole entry): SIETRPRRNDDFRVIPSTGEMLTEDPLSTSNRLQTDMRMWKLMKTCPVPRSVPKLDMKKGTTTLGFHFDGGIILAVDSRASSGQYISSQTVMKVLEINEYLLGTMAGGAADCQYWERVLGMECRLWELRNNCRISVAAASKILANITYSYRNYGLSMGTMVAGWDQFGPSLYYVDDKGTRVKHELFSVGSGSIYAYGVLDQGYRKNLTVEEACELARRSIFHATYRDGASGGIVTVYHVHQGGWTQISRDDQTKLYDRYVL

[8] = species: Homo sapiens; assay: To identify inhibition of the IFN signalling (Jak-Stat) pathway via expression of an eGFP reporter gene under the control of an IFN-stimulated response element (ISRE) containing MxA promoter.; format: functional; settings: 30 µM
[9] = target: T4, Tyrosyl-tRNA synthetase, putative (Trypanosoma cruzi (strain CL Brener)) (UniProt Q4DSP6); assay: Trypanosoma cruzi tyrosyl tRNA synthetase (TcYRS) _High Tyrosine SOP; format: functional; settings: 30 µM; further: in the data most compounds retested in dose-response had high values
T4 sequence (whole entry): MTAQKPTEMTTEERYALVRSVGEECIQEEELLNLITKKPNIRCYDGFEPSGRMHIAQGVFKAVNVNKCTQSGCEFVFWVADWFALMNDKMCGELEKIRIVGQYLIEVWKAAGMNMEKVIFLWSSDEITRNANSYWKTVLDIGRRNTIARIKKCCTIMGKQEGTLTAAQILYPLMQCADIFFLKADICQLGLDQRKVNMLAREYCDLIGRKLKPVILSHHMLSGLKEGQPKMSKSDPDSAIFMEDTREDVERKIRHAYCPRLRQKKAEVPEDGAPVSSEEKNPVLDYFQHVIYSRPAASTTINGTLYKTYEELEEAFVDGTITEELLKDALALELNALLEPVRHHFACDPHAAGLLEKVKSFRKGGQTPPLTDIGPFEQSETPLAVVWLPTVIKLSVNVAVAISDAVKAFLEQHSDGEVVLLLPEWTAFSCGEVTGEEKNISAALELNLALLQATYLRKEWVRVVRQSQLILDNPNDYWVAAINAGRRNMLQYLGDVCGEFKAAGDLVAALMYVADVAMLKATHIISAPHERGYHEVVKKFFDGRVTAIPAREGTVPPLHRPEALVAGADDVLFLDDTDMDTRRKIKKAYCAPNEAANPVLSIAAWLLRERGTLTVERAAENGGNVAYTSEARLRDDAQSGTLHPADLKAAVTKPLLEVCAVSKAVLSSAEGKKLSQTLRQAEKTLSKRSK

[10] = target: T4, Tyrosyl-tRNA synthetase, putative (Trypanosoma cruzi (strain CL Brener)); assay: Trypanosoma cruzi tyrosyl tRNA synthetase (TcYRS) SOP; format: functional; settings: 30 µM
[11] = target: Chromo domain-containing protein 1 (Saccharomyces cerevisiae (strain ATCC 204508 / S288c) (Baker's yeast)) (UniProt P32657); assay: ScCHD-1 Enzyme Inhibition Assay; format: functional; settings: 30 µM; further: in the data most compounds retested in dose-response had high values
Chain of Chromo domain-containing protein 1 (Saccharomyces cerevisiae (strain ATCC 204508 / S288c) (Baker's yeast)) (P32657 whole entry, the tested form may be a part): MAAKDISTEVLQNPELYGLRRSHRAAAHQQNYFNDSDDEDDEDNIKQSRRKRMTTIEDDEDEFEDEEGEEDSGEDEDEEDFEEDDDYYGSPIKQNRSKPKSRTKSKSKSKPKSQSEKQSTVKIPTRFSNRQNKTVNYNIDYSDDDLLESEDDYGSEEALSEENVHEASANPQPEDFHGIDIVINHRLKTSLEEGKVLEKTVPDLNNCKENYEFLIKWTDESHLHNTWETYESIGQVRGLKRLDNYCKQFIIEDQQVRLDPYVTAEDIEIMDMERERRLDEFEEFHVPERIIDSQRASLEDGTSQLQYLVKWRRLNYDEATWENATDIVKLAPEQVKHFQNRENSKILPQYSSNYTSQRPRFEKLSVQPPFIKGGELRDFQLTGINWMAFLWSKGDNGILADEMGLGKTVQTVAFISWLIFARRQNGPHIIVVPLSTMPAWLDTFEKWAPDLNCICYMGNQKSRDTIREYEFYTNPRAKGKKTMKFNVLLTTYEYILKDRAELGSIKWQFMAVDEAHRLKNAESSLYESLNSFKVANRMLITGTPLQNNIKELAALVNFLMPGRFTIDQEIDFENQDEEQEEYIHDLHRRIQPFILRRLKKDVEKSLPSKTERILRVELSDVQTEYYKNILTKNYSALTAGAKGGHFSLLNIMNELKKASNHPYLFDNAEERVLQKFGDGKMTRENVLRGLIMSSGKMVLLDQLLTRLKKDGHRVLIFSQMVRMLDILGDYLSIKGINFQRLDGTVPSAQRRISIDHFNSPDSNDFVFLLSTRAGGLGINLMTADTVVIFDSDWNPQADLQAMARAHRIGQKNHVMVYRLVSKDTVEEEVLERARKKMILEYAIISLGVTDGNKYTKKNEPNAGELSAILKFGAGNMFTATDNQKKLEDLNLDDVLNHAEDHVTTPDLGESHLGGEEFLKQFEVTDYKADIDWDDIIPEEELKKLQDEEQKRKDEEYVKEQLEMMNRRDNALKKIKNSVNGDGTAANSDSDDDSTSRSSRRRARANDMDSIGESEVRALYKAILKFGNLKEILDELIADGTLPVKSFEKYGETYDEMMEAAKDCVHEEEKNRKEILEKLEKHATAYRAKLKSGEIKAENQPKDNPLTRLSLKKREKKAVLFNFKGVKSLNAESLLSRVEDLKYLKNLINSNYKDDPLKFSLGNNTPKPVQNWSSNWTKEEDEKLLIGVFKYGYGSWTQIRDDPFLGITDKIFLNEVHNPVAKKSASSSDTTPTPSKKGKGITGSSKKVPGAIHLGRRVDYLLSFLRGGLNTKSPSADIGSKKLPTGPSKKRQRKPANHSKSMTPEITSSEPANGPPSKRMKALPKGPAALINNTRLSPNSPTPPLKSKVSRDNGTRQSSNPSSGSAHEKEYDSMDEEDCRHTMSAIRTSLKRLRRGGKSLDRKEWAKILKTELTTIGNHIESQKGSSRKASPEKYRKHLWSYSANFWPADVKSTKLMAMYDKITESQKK

Chain of Sialic acid-binding Ig-like lectin 9 (Homo sapiens) (Q9Y336 whole entry): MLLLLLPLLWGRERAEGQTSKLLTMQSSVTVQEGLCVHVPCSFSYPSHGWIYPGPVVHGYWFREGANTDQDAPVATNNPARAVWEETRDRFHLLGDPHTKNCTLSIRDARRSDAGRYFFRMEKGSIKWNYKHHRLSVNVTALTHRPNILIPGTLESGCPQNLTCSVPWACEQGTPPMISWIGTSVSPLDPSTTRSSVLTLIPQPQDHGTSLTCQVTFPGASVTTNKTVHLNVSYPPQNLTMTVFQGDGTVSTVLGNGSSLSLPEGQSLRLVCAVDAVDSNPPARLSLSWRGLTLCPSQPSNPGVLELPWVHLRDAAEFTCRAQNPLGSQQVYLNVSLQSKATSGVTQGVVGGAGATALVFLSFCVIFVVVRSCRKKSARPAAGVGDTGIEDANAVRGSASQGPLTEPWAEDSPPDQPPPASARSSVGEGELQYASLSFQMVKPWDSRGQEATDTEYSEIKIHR
Chain of Protein translocase subunit SecA (Escherichia coli (strain K12)) (P10408 whole entry): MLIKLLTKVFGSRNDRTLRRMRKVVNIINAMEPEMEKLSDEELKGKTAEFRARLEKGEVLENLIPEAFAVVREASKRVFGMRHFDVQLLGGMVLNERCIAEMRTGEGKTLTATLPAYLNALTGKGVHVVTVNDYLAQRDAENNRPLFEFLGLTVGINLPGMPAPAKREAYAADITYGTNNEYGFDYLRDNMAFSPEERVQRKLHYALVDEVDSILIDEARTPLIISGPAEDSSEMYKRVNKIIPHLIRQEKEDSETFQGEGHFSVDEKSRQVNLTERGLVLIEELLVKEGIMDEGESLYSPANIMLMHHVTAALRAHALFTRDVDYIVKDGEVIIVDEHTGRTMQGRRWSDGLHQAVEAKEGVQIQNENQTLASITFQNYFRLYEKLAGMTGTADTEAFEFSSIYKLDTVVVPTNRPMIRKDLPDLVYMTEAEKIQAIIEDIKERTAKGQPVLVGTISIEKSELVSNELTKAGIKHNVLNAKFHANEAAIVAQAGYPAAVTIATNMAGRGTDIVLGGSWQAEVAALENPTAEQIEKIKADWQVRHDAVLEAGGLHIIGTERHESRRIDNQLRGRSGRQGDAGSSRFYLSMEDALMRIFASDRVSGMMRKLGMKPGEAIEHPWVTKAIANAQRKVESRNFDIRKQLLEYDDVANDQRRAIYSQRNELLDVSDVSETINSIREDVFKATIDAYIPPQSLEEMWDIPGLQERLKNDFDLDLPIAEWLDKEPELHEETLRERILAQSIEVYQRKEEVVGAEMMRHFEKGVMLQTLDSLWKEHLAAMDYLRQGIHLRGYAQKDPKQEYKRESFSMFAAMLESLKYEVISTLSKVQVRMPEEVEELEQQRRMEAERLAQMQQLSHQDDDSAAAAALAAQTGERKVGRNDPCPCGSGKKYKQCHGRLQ

| SMILES | Percent Effect [1] | Percent Effect [2] | Percent Effect [3] | Percent Effect [4] | Percent Effect [5] | Percent Effect [6] | Percent Effect [7] | Percent Effect [8] | Percent Effect [9] | Percent Effect [10] | Percent Effect [11] |
| --- | --- | --- | --- | --- | --- | --- | --- | --- | --- | --- | --- |
| CN(C)c1cncc(C2CCN(CCO)CC2)n1 | -3.32% | 12.2% | 5.42% | -1.62% | -2.96% | -3.94% | 8.74% | 8.75% | 7.53% | 16.9% | -15.7% |
| CC(C)(C)c1nc(CN2CCC(c3nc4cc(Cl)ccc4o3)CC2)no1 | 0.762% | 13.5% | 3.19% | 22.6% | 7.92% | 4.76% | 7.76% | 10.2% | 2.65% | 0% | -5.62% |
| CN(C)C(=O)NCc1cc2n(n1)CCN(C[C@H]1[C@@H]3CNC[C@@H]31)C2 | -4.24% | 13.5% | -5.71% | 30.6% | 9.65% | 15.7% | 9.65% | 10.3% | 3.7% | 19.5% | -12.2% |
| CCc1nc(CN2CCCC(NCc3cnn(C(C)(C)C)c3)C2)no1 (stereo unspecified) | -2.85% | 2.53% | -0.494% | 3.84% | -1.6% | -1.52% | 6.63% | 14.9% | -1.48% | -1.27% | -0.901% |
| CN(Cc1nnc(C2CC2)n1C)C(=O)c1ccnc(OC2CCC2)c1 | -5.02% | 2.7% | 2.08% | 2.83% | 3.09% | 1.43% | 6.21% | -9.69% | 0.529% | -2.44% | -2.68% |
| Cn1cnnc1S(=O)(=O)C1CCN(S(=O)(=O)c2c(Cl)cccc2Cl)CC1 | -1.95% | 0% | 5.5% | -4.3% | -1.76% | -2.27% | 4.97% | 6.49% | 0% | 0% | 0.0853% |
| Cc1noc(-c2ccc(N3CCCC(C(=O)N4CCSCC4)C3)nc2)n1 (stereo unspecified) | -5.7% | -2.74% | 24% | 1.74% | -3.92% | -1.36% | 6.57% | -0.682% | 1.07% | 2.5% | -3.84% |
| Cc1cccc(-n2cc(C(=O)N3CCCC(n4cccn4)C3)nn2)c1 (stereo unspecified) | -6.43% | 23.4% | -0.0164% | -1.49% | 5.78% | -2.74% | 27.4% | 4.51% | 6.67% | 25.9% | -14.2% |
| COc1ccc(CCN2CCCC2Cn2nc(C)nc2C)cc1 (stereo unspecified) | -3.93% | 10.1% | -5.37% | -5.48% | -0.85% | 6.46% | 6.31% | 26.4% | 6.4% | 8.86% | -5.44% |
| O=C(CCc1ccc(O)cc1)N1CCC(Cc2ccc(CO)cc2)C1 (stereo unspecified) | -2.29% | 6.94% | 21.8% | -5.94% | -2.82% | 1.32% | 8.6% | -10.8% | 5.26% | 12.8% | -1.12% |
| CC(C)N1CCCC(CCCc2ccccn2)(C(=O)O)C1 (stereo unspecified) | -3.09% | 6.76% | 15.5% | 0.499% | -1.98% | -0.696% | 12.3% | -2.07% | 10.8% | 14.3% | 4.56% |
| COC(=O)C(C)(C)NC(=O)C1CC(=O)N(C)C1 (stereo unspecified) | -1.38% | -2.74% | -4.39% | 9.64% | 2.78% | -0.798% | 3.17% | -3.68% | -1.04% | 8.64% | 4.14% |
| O=C(NC[C@]12COC[C@H]1CN(Cc1nccs1)C2)c1ccccc1 | -4.56% | 17.3% | -62.1% | 6.67% | 3.34% | -6.87% | 15.7% | 4.15% | 2.12% | 7.69% | -9.52% |
| CC(=O)N1CCC(c2nccnc2Oc2ccccc2)CC1 | -6.13% | 4.05% | 4.17% | -0.964% | -6.32% | -3.02% | 4.06% | 13.5% | 2.15% | 1.3% | 11.4% |
| Cc1cc(CN2CCC(CNC(=O)c3ccc(O)c(Cl)c3)C2)[nH]n1 (stereo unspecified) | -4.67% | 2.7% | -0.362% | 22.1% | -8.7% | 2.23% | 5.24% | 4.66% | 2.15% | 11.1% | -0.611% |
| CCOc1ccccc1C(=O)NS(=O)(=O)c1ccc2c(c1)OCCCO2 | -5.62% | 5.26% | -3.19% | 0.997% | 3.08% | -3.24% | 8.04% | 7.05% | -29.1% | -21% | -8.5% |
| COc1ccc(C(CO)NC(=O)Nc2cccnc2)cc1 (stereo unspecified) | -4.93% | -2.7% | -0.874% | 3.21% | -3.86% | -3.81% | 10.9% | 10.2% | -0.529% | -4.88% | -2.24% |
| CCN(C)c1ccc(C(=O)N(CCOC)Cc2ccccn2)cc1 | -4.29% | 21.3% | -3.55% | 21.4% | 7.89% | 38.5% | 15.2% | 20.7% | 6.01% | 21% | -5.22% |
| COc1c(C2CCCN2C(=O)c2ccc3cc[nH]c3c2)c(C)nn1C (stereo unspecified) | -4% | 18.2% | 1.47% | -0.102% | 7.93% | -4.42% | 7.68% | 3.62% | 4.76% | 14.1% | -21.5% |
| CCCc1ncc(C(=O)N2CCOC(c3nc(C)n[nH]3)C2)s1 (stereo unspecified) | -2.75% | -3.8% | 4.69% | 3.58% | -6.46% | 7.1% | 5.66% | 11.7% | 1.04% | -2.53% | 9.76% |
| Cc1cnc(CNC(=O)NCc2cccnc2N(C)C)s1 | -3.06% | -2.6% | 1.02% | 13.8% | -2.43% | 2.85% | -5.07% | 5.66% | 0% | 7.32% | 2.89% |
